HP1b chromo inh = HP1-beta chromodomain-methylated histone interaction inhibition; P83916; AID 540317; actives 0.56% (n = 390,000); Potency, µM (highest dose often 114 µM), for inactives: at the highest dose activity change, negative = inhibition, hits mostly inhibitors; AlphaScreen HP1-beta / biotin-H3K9me3 peptide binding; note: nearly all actives have a fitted effect of over 70% in size
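AlphaScreen: HP1-beta (50 nM) preformed 30 min with biotin-H3(1-18)K9me3 peptide (50 nM) in PBS pH 7.4, 0.01% Tween-20. Compound added for 30 min at RT, then streptavidin donor/nickel chelate acceptor beads (10 ug/mL) for 30 min.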
G9a block = blocks human histone lysine methyltransferase G9a; Q96KQ7; actives 8.8% (n = 350,000); AID 504332; G9a H3K9 monomethylation, AlphaScreen, 2 h; Potency, µM (series often up to 102 µM), for inactives: top-dose activity, negative = inhibition, actives largely listed as inhibitors; note: % is set by controls: 0 for no effect and ±100 for the full control effect; nearly all actives have a fitted effect of over 75% in size
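AlphaScreen read-out: biotin-H3K9 peptide (500 nM) methylation by 20 nM enzyme with 20 uM SAM, 2 h at room temperature after 15 min compound preincubation; anti-monomethyl H3K9 antibody plus donor/acceptor beads, 10 min dark.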
JMJD2A Tudor inh = JMJD2A Tudor domain (human) inhibition; Potency, µM (top dose mostly 114 µM), for the others: at the top dose activity change, negative = inhibition, most hits filed as inhibitors; AlphaScreen JMJD2A-Tudor / H3K4me3 peptide binding; O75164; actives 4.4% (n = 390,000); note: % is set by controls: 0 for no effect and ±100 for the full control effect; nearly all actives have a fitted effect of over 50% in size
BAZ2B inh = inhibitors of human BAZ2B bromodomain | Q9UIF8 | AlphaScreen BAZ2B-H3K14Ac peptide displacement | Potency, µM (doses to about 114 µM), for inactives: top-dose activity change, negative = inhibition, usual class: inhibitors | actives 4.4% (n = 360,000) | AID 504333; note: % is set by controls: 0 for no effect and ±100 for the full control effect; nearly all actives have a fitted effect of over 60% in size
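BAZ2B (50 nM) with biotin-H3(5-23)K14Ac peptide (50 nM) in PBS pH 7.4, 0.01% Tween-20, preformed 30 min, then compound 30 min at room temperature; top concentration 110uM. AlphaScreen streptavidin donor/nickel chelate acceptor beads (10 ug/mL final), 20 min dark, signal read.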
L3MBTL1 block = inhibitors of human L3MBTL1; Potency, µM (highest dose often 57.1 µM), for inactives: top-dose activity, negative = inhibition, actives largely listed as inhibitors; actives 0.66% (n = 230,000); AID 485360; Q9Y468; AlphaScreen L3MBTL1–H3K9me1 peptide binding; note: % is set by controls: 0 for no effect and ±100 for the full control effect; nearly all actives have a fitted effect of over 60% in size
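AlphaScreen proximity signal between nickel-chelate acceptor and streptavidin donor beads (final 10 ug/mL) reports binding of 50 nM L3MBTL1 to 75 nM biotin-H3 K9me1 peptide; complex incubated with compounds 30 min at room temperature; cefsulodin titration as control.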
Active calls of the source: *; ? = inconclusive; nt = no result given; [ ] = dose if it differs, or a comment. The list is not random: actives were taken first. Their share in the collection is about 11%. Calls come from the whole dose curve; as a rule, active = well fitted inhibition curve with a large enough effect; inconclusive = small, poorly fitted or top-dose-only effect; inactive = no such curve, though single readings can be large or run the other way. Potency is the fitted concentration of half-maximal effect.

SMILES	HP1b chromo inh	G9a block	JMJD2A Tudor inh	BAZ2B inh	L3MBTL1 block
C=CCn1c(NCc2ccc(N(C)C)cc2)nc2ccccc21	?	?	?	45µM*	-20%
CCCCCCCCCCCCCCCC(=O)OC(C)C	nt	20%[59 µM]	nt	nt	nt
Cc1ccc(/C=N/NC(=O)c2cccnc2)o1	39%	-4%	-16%	-18%	nt
CCN1/C(=C2\C(=O)N(C)C(=S)N2C)C=Cc2cc(C)ccc21	-66%	10µM*	50µM*	45µM*	-23%
OCC1CCCN(C(=S)Nc2ccc(Nc3ccccc3)cc2)C1 (centres undefined)	?	18µM*	?	?	-25%
COc1ccc(OC)c(-c2nnc3n2N=C(c2ccc(OC)c(OC)c2)CS3)c1	37%	-47%[12.7 µM]	-19%	-29%	1%
COc1ccc(N2CCN(C(=O)Cc3nn(C)c(=O)c4ccccc34)CC2)cc1	10%	35µM*	-10%[57.1 µM]	12%	-1%
CC(=O)Nc1ccc(-c2csc(NC(=O)CC(NC(C)=O)c3ccccc3)n2)cc1 (centres undefined)	-18%	45µM*	-13%	-3%	nt
CC1(C)Cc2c(c(N3CCCC3)[nH]c(=S)c2C#N)CO1	nt	?	nt	12%	nt
CN(Cc1ccco1)c1cc(-c2ccoc2)ncn1	nt	-24%[0.501 µM]	nt	nt	nt
COc1ccc(N=C2C(=Nc3ccc(OC)cc3)N(c3ccc(OC)cc3)C(=S)N2C(=O)c2ccc(OC)cc2)cc1	-53%	3.5µM*	?	?	?
Cc1oc(-c2cccc(Cl)c2)nc1Cn1c(SCc2ccccc2F)nc2ccncc21	9%	-40%[59 µM]	-32%	-18%	nt
CCc1ccc(Cn2c(CNS(=O)(=O)c3ccc4c(c3)CCCC4)nc3cccnc32)cc1	8%[57 µM]	-1%[59 µM]	-28%	-7%	nt
Cc1cccc(N2CCN(C(=O)C3CCN(c4ncnc5c4nc4n5CCCCC4)CC3)CC2C)c1 (centres undefined)	7%	-32%	-30%	35µM*	nt
CCN(CC)S(=O)(=O)c1cccc(C(=O)N/N=C/c2cc(OC)c(O)c(OC)c2)c1	15%	10µM*	-20%	1%	-3%
CC1(C)CC(=O)C2=C(C1)O[C@@]1(CCCCN3C(=O)c4ccccc4C3=O)Cc3ccccc3C2O1	nt	nt	nt	-1%[22.9 µM]	nt
CC(C)CCNC(=O)c1cn(C)c2ccc(S(=O)(=O)N3CCOCC3)cc2c1=O	24%	-36%[59 µM]	-9%	nt	nt
C/C(=N\NC(=O)c1cc(Br)ccc1O)c1ccccn1	39%	?	-30%	2%	nt
CC(=O)Nc1ccc(S(=O)(=O)c2cc(O)ccc2O)cc1	?	13µM*	-13%	-37%	0%
COc1ccc(N2CCN(C(CNC(=O)C(=O)NCc3ccc(F)cc3)c3cccnc3)CC2)cc1 (centres undefined)	35%	4%[59 µM]	-16%	-4%	nt
CC(=O)c1c(C)[nH]c(=S)c(C#N)c1-c1ccc(Cl)cc1	14%	4.5µM*	?	-18%	-6%
CCCNC(=O)c1ccccc1NC(=O)c1ccccc1N(C)S(C)(=O)=O	37%	?	9%	-8%	4%
COc1ccc(Cl)cc1NCc1nnc2n1CCCCC2	41%[57 µM]	-2%[59 µM]	-4%	19%	nt
O=C(c1cc(-c2ccco2)nc2ccccc12)N1CCN(c2ccc(F)cc2)CC1	-14%	?	56µM*	50µM*	-18%
Cc1ccc(NC(=O)CSc2nc(NS(=O)(=O)c3ccccc3)cc(=O)[nH]2)cc1	-18%	?	50µM*	?	nt
SMILES	HP1b chromo inh	G9a block	JMJD2A Tudor inh	BAZ2B inh	L3MBTL1 block
Cc1ccc(NC(=O)CCc2nc3sc4c(c3c(=O)[nH]2)CCCC4)c(Br)c1	2%	?	?	50µM*	-27%
COc1cc(-c2nnc3n(CCc4ccccc4)c(=O)c4ccccc4n23)cc(OC)c1OC	16%	18µM*	0%	7%	-2%
COc1ccc(C(=O)NNC(=S)NC(=O)c2cccc([N+](=O)[O-])c2)cc1	6%	nt	-17%	nt	nt
COc1cccc(C(Nc2ccccn2)c2c(NC(=O)c3ccco3)sc(C)c2C)c1 (centres undefined)	-26%	-26%[59 µM]	?	?	-3%
Cn1nnc2c(N3CCN(c4cccc(Cl)c4)CC3)ncnc21	1%	4%[59 µM]	-15%	-1%	nt
O=C(/C=C/c1ccco1)Nc1cccnc1	45%	nt	-4%	-36%	-15%
COc1ccc(C(=O)NC(=S)NCc2cccnc2)cc1Br	69%	-51%	-21%	?	-8%[11.4 µM]
CCCCc1nn2c(=O)cc(COC(=O)c3cccs3)nc2s1	-24%	6%[59 µM]	-17%	-3%	nt
CC1CN(S(=O)(=O)c2cccc(C(=O)Nc3ccc(S(=O)(=O)NC4=NCCCCC4)cc3)c2)CC(C)O1 (centres undefined)	12%	18µM*	-18%	0%	9%
CCS(=O)(=O)NCC(c1ccco1)N1CCN(c2ccc(OC)cc2)CC1 (centres undefined)	14%	47%[59 µM]	-25%	11%	nt
O=C(O)c1ccc(N2C(=O)CC(N3CCN(c4cccc(Cl)c4)CC3)C2=O)cc1 (centres undefined)	54%	11%[0.501 µM]	-9%	5%	7%[2.29 µM]
CCOc1ccccc1NC(=O)c1nc2nc(C)cc(C(F)F)n2n1	37%	-11%[59 µM]	-13%	1%	nt
COc1cc(/C=C2\C(=N)N3N=C(S(C)(=O)=O)SC3=NC2=O)ccc1OCCOc1ccccc1C	?	25µM*	?	56µM*	nt
COCCCNc1nc2nonc2nc1N1CCN(C2CCCC2)CC1	29%	-22%	-2%	-28%	6%
COc1cccc(-n2c(Cn3nc(C(F)F)cc3C(F)F)n[nH]c2=S)c1	4%	8.9µM*	45µM*	4%	2%
CCCOc1ccc(C2c3c(oc4ccccc4c3=O)C(=O)N2CCN(CC)CC)cc1OC (centres undefined)	16%	50µM*	-4%	3%	-5%
COc1ccc(OC)c(CNS(=O)(=O)c2c(C(=O)N3CCCCCC3)c(C)n(C)c2C)c1	55%	5%[59 µM]	-25%	-27%	nt
O=C(CSc1nc(=O)n2ccccc2n1)OCc1ccccc1	10%	19%[0.501 µM]	-19%	11%	4%
O=C(CN1CCCCC1)N/N=C/c1ccc(Cl)cc1Cl	16%	nt	-17%	12%	5%
Nc1nccc(/C=C/c2ccc(Cl)cc2)n1	24%	-23%	12%	-3%	-2%
C[S+](C)CC[C@H](N)C(=O)O	nt	-11%[12.7 µM]	nt	nt	nt
CCOc1ccc2nc(SCC(=O)N3CCCCCC3)c(C#N)cc2c1	36%	-2%[12.7 µM]	8%	?	nt
